Measured values reported in PubChem BioAssay AID720626 (Broad Institute, 2013).
Inconclusive results are not listed. Active and inactive are the calls of the source.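 Rule for the calls: active = all three exposure times show falling viability signal with fitted midpoint dose at most twice top tested dose; inconclusive = calls differ across the three exposure times; inactive = all three exposure times inactive.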

Test: SR lymphoma cell cytotoxicity, late-stage follow-up, mechanism study for HRAS target identification, Alamar Blue fluorescence, several timepoints, dry powder (AID 720626)
Conditions: SR lymphoma cells viability, 48 h; series mostly up to 35 µM

| Compound | outcome |
| --- | --- |
| Cc1onc(C(=O)N2CCN(C(c3ccncc3)c3ccncc3)CC2)c1[N+](=O)[O-] | inactive |
| CCC(=O)N(c1ccc(OC)c(Cl)c1)C(C(=O)NCCc1ccccc1)c1cccs1 (configuration not stated) | inactive |
